The record followed here is PubChem BioAssay (NCATS).

A short description of experiment [1]: qHTS assay to identify small molecule inhibitors of chordoma cells - UCH-1 (AID 1259355). Also: nearly all actives have a fitted effect of over 55% in size. Also: potency is read from the fitted curve at half-maximal effect; series mostly up to about 46 µM. The gist of the method: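 Screening used approved and investigational drugs in 15-point titration against 800 seeded cells per well. A fixed combination of auranofin with camptothecin, doxorubicin, rubitecan and topotecan followed compound addition, and growth was scored by CellTiter-Glo after 48hr.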

Experiment [2] is described as follows: qHTS assay to identify small molecule inhibitors of chordoma cells - UCH-2 (AID 1259356). Also: potency is read from the fitted curve at half-maximal effect. A general note: In qHTS, concentration-response curves come from the screen itself.
Experiment [3] can be described thus: qHTS assay for cell viability of HEK293 cells (AID 743288). Also: nearly all actives have a fitted effect of over 50% in size. Also: potency is read from the fitted curve at half-maximal effect. As to max response: % is scaled to controls: 0 for no effect and ±100 for the full control effect. Conditions: ATP luminescence (CellTiter-Glo), 18 h; max response: active compounds read low. Put shortly: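 HEK293, 18 h, 37 C, ATP luminescence. Cells at 2,000/well were allowed at least 5 h to settle before dosing; CellTiter-Glo developed 30 min at RT.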
Experiment [4] is described as follows: qHTS assay for cell viability of the p53RE-bla HCT-116 cell line (AID 743292). Also: nearly all actives have a fitted effect of over 55% in size. Also: potency is read from the fitted curve at half-maximal effect. The gist of the method:
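ATP-based luminescence, 16 h compound exposure at 37 C, p53RE-bla HCT-116 cells at 4,000/well.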

A short description of experiment [5]: qHTS assay for measurement of the activity of small molecule inhibitors on Zika virus induced Caspase-3 activity in human astrocytoma cells (AID 1224859).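 Also: plate controls were ZIKV-infected untreated cells for no effect and uninfected cells for full effect.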 The gist of the method:
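Compound added 1 h pre-infection; ZIKV 2 FFU/cell on SNB-19 cells, 6 h, 37 C/5% CO2. Caspase-Glo 3/7 luminescence; values as % inhibition of ZIKV-induced caspase activity.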

Experiment [6] in a line: P-glycoprotein substrates identified in KB-8-5-11 adenocarcinoma cell line, qHTS therapeutic library screen (AID 1346987). Also: nearly all actives have a fitted effect of over 65% in size. Also: potency is read from the fitted curve at half-maximal effect. The gist of the method:
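Human cervical adenocarcinoma KB-8-5-11 cells, selected in colchicine to over-express P-gp and assayed without it, were exposed for 72 h to titrated compounds. An ATP-based luminescent viability signal gave AC50.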

Experiment [7] in a line: NS1 protein of Zika virus - qHTS assay to identify small molecule inhibitors in human HEK 293 cells (AID 1347053).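 Also: series mostly up to about 46 µM; plate controls were infected untreated cells for no effect and uninfected cells for full effect; nearly all actives have a fitted effect of over 55% in size.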 The gist of the method: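 Compound-treated (1 h pre-infection) HEK 293 cells infected with ZIKV MR766, MOI = 0.5; after 24 h at 37 C, NS1 read by TR-FRET; data normalized to uninfected and infected controls.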
Experiment [8] addresses Atrial natriuretic peptide receptor 1 (Homo sapiens) (UniProt P16066). Nature of the experiment: Natriuretic polypeptide receptor (hNpr1) antagonism - Pilot screen (AID 1347049; calls by dose curve;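 also: agonist-evoked cGMP luminescence read 20 min after hNppA addition; series mostly up to about 58 µM; % is scaled to controls: 0 for no effect and ±100 for the full control effect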). The gist of the method: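 cGMP-sensor HEK293/hNpr1 cells, 1500/well, plated overnight at 37C. 2% GloSensor reagent, 2 h RT. Compound (23 nL pin transfer) 30 min RT, baseline luminescence pre-read. 0.1 nM hNppA, 20 min RT, post-read.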

For experiment [9], the target named is Atrial natriuretic peptide receptor 2 (Homo sapiens) (UniProt P20594). In words: Natriuretic polypeptide receptor (hNpr2) antagonism - Pilot subtype selectivity assay (AID 1347050; calls by dose curve; also: % is scaled to controls: 0 for no effect and ±100 for the full control effect). The gist of the method:
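Luminescence from a genetically encoded cGMP luciferase biosensor in hNpr2-expressing HEK293 cells is read before and 20 min after adding 1 nM hNppC. Test compounds, in interplate 1:5 titrations, are added 30-50 min ahead of the agonist.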

Experiment [10] is described as follows: P-glycoprotein substrates identified in KB-3-1 adenocarcinoma cell line, qHTS therapeutic library screen (AID 1346986).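 Also: potency is read from the fitted curve at half-maximal effect; potency is for cytotoxicity meaning loss of cell viability; nearly all actives have a fitted effect of over 60% in size.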 The gist of the method: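 Viability by CellTiter-Glo after 72 h compound exposure at 37 degree C, 5% CO2. Cytotoxic call: curve class -1.1 to -2.4, maximum response >50%, AC50 < 10 uM, compared across KB-3-1 and P-gp-overexpressing KB-8-5-11.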

Experiment [11] can be described thus: Natriuretic polypeptide receptor (hNpr1) antagonism - Pilot counterscreen GloSensor control cell line (AID 1347045; calls by dose curve; also: series mostly up to about 38 µM; % is scaled to controls: 0 for no effect and ±100 for the full control effect). The gist of the method: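 The SNP-driven cGMP luminescence signal (50 uM, 20 min, room temperature) was measured in GloSensor HEK293 control cells. Compounds were tested as a LOPAC titration series and preincubated for 30-50 min.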
In general terms: The purpose of a counterscreen is to sort out artefacts and off-target activity.

Experiment [12] can be described thus: qHTS Assay for Identifying Gametocytocidal Compounds (AID 743244). Also: potency is read from the fitted curve at half-maximal effect.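 As to max response: % is scaled to controls: 0 for no effect and ±100 for the full control effect; actives lower the fluorescent signal which means gametocytes are killed.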 To be noted: P. falciparum 3D7 stage III-V gametocytes, alamarBlue, 72 h; max response: active compounds read low. The gist of the method: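 Stage III–V gametocytes of P. falciparum 3D7 were seeded at 20,000 cells/well onto pre-dispensed compounds. After 72 h, 37 °C, 5% CO2, alamarBlue was added for another 24 h.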

Unmarked numbers belong to inactive results. Inconclusive results are not listed. Calls of active or inactive are those of the source. Unless noted, calls follow the shape of the dose curve; as a rule, active = well fitted curve in the direction sought with a large enough effect; inconclusive = small, poorly fitted or top-dose-only effect, or another doubt; inactive = no such curve, though single readings can be large; an effect the other way counts as inactive or inconclusive.

Atrial natriuretic peptide receptor 2 (Homo sapiens), sequence (P20594 whole entry, looked up): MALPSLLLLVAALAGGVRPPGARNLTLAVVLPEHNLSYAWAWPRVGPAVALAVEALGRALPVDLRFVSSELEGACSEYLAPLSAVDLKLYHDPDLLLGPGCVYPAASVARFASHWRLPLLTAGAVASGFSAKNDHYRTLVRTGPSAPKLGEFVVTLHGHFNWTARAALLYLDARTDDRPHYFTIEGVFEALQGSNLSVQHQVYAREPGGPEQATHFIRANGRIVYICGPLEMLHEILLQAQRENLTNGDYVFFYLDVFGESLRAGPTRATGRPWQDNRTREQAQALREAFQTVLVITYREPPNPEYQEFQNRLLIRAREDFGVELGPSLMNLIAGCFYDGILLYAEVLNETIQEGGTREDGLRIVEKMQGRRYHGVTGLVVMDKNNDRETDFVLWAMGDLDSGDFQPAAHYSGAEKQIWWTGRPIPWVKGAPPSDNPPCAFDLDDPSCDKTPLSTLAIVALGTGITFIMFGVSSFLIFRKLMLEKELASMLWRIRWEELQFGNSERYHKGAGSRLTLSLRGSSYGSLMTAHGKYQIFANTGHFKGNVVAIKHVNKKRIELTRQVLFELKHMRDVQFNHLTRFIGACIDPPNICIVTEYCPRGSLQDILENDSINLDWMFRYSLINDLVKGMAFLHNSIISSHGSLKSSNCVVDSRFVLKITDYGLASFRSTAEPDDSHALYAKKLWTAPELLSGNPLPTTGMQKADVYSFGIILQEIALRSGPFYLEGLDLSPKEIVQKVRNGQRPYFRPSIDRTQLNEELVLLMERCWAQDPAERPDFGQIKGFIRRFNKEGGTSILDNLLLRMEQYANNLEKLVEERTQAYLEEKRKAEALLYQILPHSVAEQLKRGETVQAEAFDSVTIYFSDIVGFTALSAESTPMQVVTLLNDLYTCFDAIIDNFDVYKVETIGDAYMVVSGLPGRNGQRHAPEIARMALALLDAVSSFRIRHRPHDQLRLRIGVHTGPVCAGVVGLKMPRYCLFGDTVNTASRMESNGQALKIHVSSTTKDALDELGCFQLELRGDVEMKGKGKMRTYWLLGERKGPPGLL
Atrial natriuretic peptide receptor 1 (Homo sapiens), sequence (P16066 whole entry, looked up): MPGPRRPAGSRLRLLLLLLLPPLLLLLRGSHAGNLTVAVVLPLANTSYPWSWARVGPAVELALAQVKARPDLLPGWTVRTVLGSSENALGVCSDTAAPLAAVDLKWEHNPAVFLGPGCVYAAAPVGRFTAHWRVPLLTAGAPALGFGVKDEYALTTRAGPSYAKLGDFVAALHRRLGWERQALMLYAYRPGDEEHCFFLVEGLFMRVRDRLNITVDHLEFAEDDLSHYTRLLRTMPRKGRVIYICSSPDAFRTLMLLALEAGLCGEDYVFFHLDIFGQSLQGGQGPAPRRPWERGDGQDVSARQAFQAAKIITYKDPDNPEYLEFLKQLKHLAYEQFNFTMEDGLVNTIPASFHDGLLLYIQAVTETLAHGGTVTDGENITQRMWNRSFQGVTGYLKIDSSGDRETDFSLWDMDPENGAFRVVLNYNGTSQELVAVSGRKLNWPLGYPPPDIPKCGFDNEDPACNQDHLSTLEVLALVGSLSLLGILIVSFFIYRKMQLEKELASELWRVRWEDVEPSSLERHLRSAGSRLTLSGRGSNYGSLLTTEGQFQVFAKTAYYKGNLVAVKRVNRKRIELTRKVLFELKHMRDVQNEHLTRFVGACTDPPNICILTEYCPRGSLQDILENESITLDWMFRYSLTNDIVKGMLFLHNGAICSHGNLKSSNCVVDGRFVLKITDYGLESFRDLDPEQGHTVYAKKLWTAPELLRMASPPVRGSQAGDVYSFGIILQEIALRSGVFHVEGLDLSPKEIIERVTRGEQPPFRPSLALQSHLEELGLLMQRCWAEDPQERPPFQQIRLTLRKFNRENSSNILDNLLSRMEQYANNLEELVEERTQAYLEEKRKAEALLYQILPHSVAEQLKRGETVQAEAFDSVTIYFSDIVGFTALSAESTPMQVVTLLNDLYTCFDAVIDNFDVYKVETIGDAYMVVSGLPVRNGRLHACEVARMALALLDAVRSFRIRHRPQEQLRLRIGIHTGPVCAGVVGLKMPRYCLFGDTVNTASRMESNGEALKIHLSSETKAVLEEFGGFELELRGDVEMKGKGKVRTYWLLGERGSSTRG

With `O=c1c2ccccc2[se]n1-c1ccccc1`, the Potency entry in experiment [1] and in experiment [2] was “inactive” in each case.

`CCCSP(=O)(OCC)SCCC`: the max response in experiment [3] was -0.31%. Further, the Potency entry in [4] and in [6] was “inactive” each time. The compound was classed as inactive in experiment [5] and in experiment [7].

As for `N#C/C(=C/c1ccc(O)c(O)c1)C(N)=S`, the compound was called inactive in experiment [5] and in experiment [7]. Also, the Potency result in [8] and in [9] was “inactive” each time.

Turning to `CCCN1CCCC2Cc3[nH]ncc3CC21` (stereo not drawn), the Potency result in experiment [1] is “inactive”.

Consider `COc1ccc2c(c1)/C(=C/c1cnc[nH]1)C(=O)N2`, for which the compound was classed as inactive in experiment [5]. In addition, the values for the Potency in experiment [10] and in experiment [6] were 7.31 µM (active) and 5.17 µM (active), respectively. Also, the Potency entry in [11], in [8] and in experiment [9] was “inactive” each time.

In the case of `CCN1C[C@@]2(COC)C3[C@@H](OC)C4[C@@H]1C3([C@@H]1C[C@]3(O)[C@H](OC(=O)c5ccccc5)[C@@H]1[C@]4(OC(C)=O)[C@@H](O)[C@@H]3OC)[C@H](OC)C[C@H]2O`, the result in experiment [5] and in [7] was inactive. The Potency result in experiment [11], in experiment [8] and in [9] was “inactive” each time.

Regarding `C[C@@H](Cc1ccccc1)NCCC(c1ccccc1)c1ccccc1`, the Potency result in [1] and in experiment [2] was “inactive” each time.

`C[C@@H]1[C@@H]2Cc3ccc(O)cc3[C@@]1(C)CCN2CC1CC1`: in [12], the max response was 29.7%. Further, the result in [5] was inactive. Moreover, the Potency entry in [6], in [11], in experiment [8] and in [9] was “inactive” in each case.

Consider `N[C@@H](CCl)C(=O)O`, for which the max response in [12] is 3.64%. In addition, in experiment [5], the compound was called inactive. The Potency entry in experiment [11], in experiment [8] and in [9] was “inactive” throughout.

In the case of `C[CH2][Hg][S]c1ccccc1C(=O)O`, the Potency in experiment [12] is 1.41 µM (active); in experiment [3], 50.1 µM (active); in experiment [4], 15.8 µM (active); in experiment [1] it was 3.16 µM (active); in experiment [2], 3.66 µM (active); in experiment [6], 2.31 µM (active). Besides, in [5], the call was inactive.

Turning to `CCN(CCCl)Cc1ccccc1Br`, the max response in experiment [12] is -1.83%. Also, the outcome in experiment [5] was inactive. Moreover, the Potency entry in experiment [11], in experiment [8] and in [9] was “inactive” each time.
